Test [1] is described as follows: ATG_E_Box_CIS: Attagene CIS-FACTORIAL HepG2 Assay for human Enhancer Box (E-box) (AID 2282936). Conditions: HepG2 E-box cis-reporter transcription, actives raise or lower the signal. The gist of the method:
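Multiplexed CIS reporter system in transiently transfected HepG2 cells measures native transcription factor activity. Reporter RNA after 24 h exposure is profiled by RT-PCR-capillary electrophoresis.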

Test [2] is described as follows: ATG_M_61_CIS: Attagene CIS-FACTORIAL HepG2 Assay for M61 Transcription Factor (Internal Marker) (AID 2282937). Conditions: HepG2 Attagene CIS-FACTORIAL M61 internal marker reporter; actives raise or lower the signal. The essentials: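 Readout: fluorescent reporter mRNA fragments resolved by capillary electrophoresis after RT-PCR. Transiently transfected human HepG2 cells carried MRTU constructs reporting endogenous TF activity; 24 h chemical exposure; gain or loss of signal fitted relative to DMSO.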

A short description of test [3]: ATG_EGR_CIS: Attagene CIS-FACTORIAL HepG2 Assay for human Early Growth Response 1 (EGR1) (AID 2282938). The note with it: HepG2 Attagene CIS-FACTORIAL EGR reporter mRNA; actives raise or lower the signal. The essentials: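 Read-out: fluorescent reporter-mRNA fragments resolved by capillary electrophoresis after RT-PCR, 24 h post-dose in transiently transfected HepG2. Endogenous transcription-factor activity reported via cis-element-regulated reporter units; gain or loss fitted relative to DMSO.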

The nature of test [4]: ATG_Ets_CIS: Attagene CIS-FACTORIAL HepG2 Assay for human Erythroblast Transformation Specific (ETS) (AID 2282941). Conditions: HepG2 ETS cis-reporter transcription, actives raise or lower the signal. The essentials: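 HepG2 cells transfected with multiple cis-regulated reporter units measuring endogenous ETS-driven transcription, 24 h after dosing. Reporter mRNA quantified by RT-PCR with capillary electrophoresis; bidirectional fit relative to DMSO.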

Test [5] deals with Hepatocyte nuclear factor 3-beta (Homo sapiens) (UniProt Q9Y261). As to the kind of experiment: ATG_FoxA2_CIS: Attagene CIS-FACTORIAL HepG2 Assay for human Forkhead box A2 (FOXA2) (AID 2282942). Conditions: HepG2 cis-reporter transcription factor activity, 24 h; actives raise or lower the signal. The gist of the method: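 Readout: fluorescent reporter transcripts resolved by capillary electrophoresis after RT-PCR. Transiently transfected HepG2, 24 h compound exposure, endogenous TF activity at cis promoter elements. Gain or loss of signal fitted relative to DMSO.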

A short description of test [6]: ATG_FoxO_CIS: Attagene CIS-FACTORIAL HepG2 Assay for human Forkhead box O (FoxO) (AID 2282943). The note with it: HepG2 Attagene cis-reporter, FoxO element, mRNA; actives raise or lower the signal. The gist of the method: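 HepG2 cells transiently transfected with cis-promoter-driven multiple reporter transcription units; 24 h after chemical dosing, reporter mRNA quantified by RT-PCR, fluorescent primer extension, HpaI digestion and capillary electrophoresis. Bidirectional fitting versus DMSO baseline.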

Test [7] is described as follows: ATG_GATA_CIS: Attagene CIS-FACTORIAL HepG2 Assay for human GATA Binding Protein (AID 2282944). Conditions: HepG2 GATA cis-element reporter, Attagene multiplex mRNA; actives raise or lower the signal. The gist of the method:
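Transfected cis-reporter HepG2 cells were treated with chemicals for 24 hours. Total RNA was then converted to cDNA, amplified with reporter-specific primers and analysed by fluorescent capillary electrophoresis, using DMSO-treated wells as baseline.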

Test [8] can be described thus: ATG_GLI_CIS: Attagene CIS-FACTORIAL HepG2 Assay for human Zinc Finger Protein GLI1 (AID 2282945). The note with it: HepG2, Attagene cis-factorial reporter mRNA, GLI element; actives raise or lower the signal. The essentials:
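HepG2 cells transiently transfected with cis-promoter multiplexed reporter units report endogenous transcription factor activity. After 24 h chemical exposure, reporter mRNA was quantified by RT-PCR, 6-FAM labelling, HpaI digestion and capillary electrophoresis, with bidirectional fitting against DMSO.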

For test [9], the target named is Bile acid receptor (Homo sapiens) (UniProt Q96RI1). As to the kind of experiment: ATG_IR1_CIS: Attagene CIS-FACTORIAL HepG2 Assay for human Nuclear Receptor Subfamily 1 Group H Member 4 (NR1H4), IR1 submotif (AID 2282946). The note with it: IR1 reporter transcription, actives raise or lower the signal. The gist of the method: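 Transient MRTU transfection, HepG2; 24 h dosing; RNA → RT-PCR → 6-FAM primer extension → HpaI digest → capillary electrophoresis fluorescence. Gain/loss of signal fitted relative to DMSO.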

Test [10] in a line: ATG_GRE_CIS: Attagene CIS-FACTORIAL HepG2 Assay for human Glucocorticoid Response Elements (GRE) (AID 2282947). Conditions: HepG2 GRE cis-reporter, Attagene multiplex mRNA; actives raise or lower the signal. The essentials:
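Following 24 h chemical exposure of transiently transfected HepG2 cells, total RNA was reverse-transcribed and reporter cDNA amplified, fluorescently labelled and sized by capillary electrophoresis. Signal gain or loss was fitted relative to DMSO vehicle.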

Test [11] in a line: ATG_ISRE_CIS: Attagene CIS-FACTORIAL HepG2 Assay for human Interferon Regulatory Factor 1 (IRF1) binding to an Interferon-Stimulated Response Element (ISRE) (AID 2282948). Conditions: HepG2 ISRE cis-reporter (Attagene), mRNA transcription readout; actives raise or lower the signal. The gist of the method: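 Transiently transfected HepG2 cells carrying cis-element reporter units, dosed 24 hours. Reporter mRNA quantified by RT-PCR, fluorescent primer extension, HpaI digestion and capillary electrophoresis. Bidirectional fitting relative to DMSO.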

Test [12] can be described thus: ATG_M_32_CIS: Attagene CIS-FACTORIAL HepG2 Assay for M32 Transcription Factor (Internal Marker) (AID 2282949).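 Further: background control marker of the multiplexed CIS panel rather than a real target.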 Conditions: HepG2 Attagene cis-factorial M32 reporter, mRNA; actives raise or lower the signal. The essentials: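 HepG2 cells transiently transfected with multiplexed cis-regulated reporter units, dosed 24 h. Reporter mRNA quantified by RT-PCR, 6-FAM labelling, HpaI digestion and capillary electrophoresis; bidirectional fit vs DMSO.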

For test [13], the target named is Hepatocyte nuclear factor 6 (Homo sapiens) (UniProt Q9UBC0). The experiment in a line: ATG_HNF6_CIS: Attagene CIS-FACTORIAL HepG2 Assay for human Hepatocyte Nuclear Factor 6 (HNF6) (AID 2282952). Conditions: HepG2 Attagene cis-factorial HNF6 reporter transcription; actives raise or lower the signal. The gist of the method:
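HepG2, transient MRTU transfection (cis promoters); 24 h chemical exposure; total RNA → oligo(dT) RT → PCR → 6-FAM labelling → HpaI cut → CE; bidirectional fit vs DMSO.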

For test [14], the target named is Heat shock factor protein 1 (Homo sapiens) (UniProt Q00613). The experiment in a line: ATG_HSE_CIS: Attagene CIS-FACTORIAL HepG2 Assay for human Heat Shock Transcription Factor 1 (HSE) (AID 2282953). Conditions: HepG2 HSE cis-reporter, Attagene RNA transcription; actives raise or lower the signal. The gist of the method:
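Liver-derived HepG2 cells carry transiently introduced multiple reporter units governed by cis promoters. Reporter RNA measured 24 h post-dose through reverse transcription, PCR amplification, fluorescent labelling and capillary electrophoresis, normalised to DMSO.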

A short description of test [15]: ATG_MRE_CIS: Attagene CIS-FACTORIAL HepG2 Assay for human Metal Responsive Element (MRE) (AID 2282954). The note with it: HepG2 MRE cis-reporter transcription, Attagene multiplex; actives raise or lower the signal. The essentials: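 Step one: transfect HepG2 with cis-regulated reporter units. Step two: dose 24 h. Step three: isolate RNA, RT-PCR, 6-FAM label, HpaI digest, capillary electrophoresis. Fit bidirectionally to DMSO.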

A short description of test [16]: ATG_PBREM_CIS: Attagene CIS-FACTORIAL HepG2 Assay for human Phenobarbital-responsive Enhancer Module (PBREM) (AID 2282955). Conditions: HepG2 PBREM cis-reporter, Attagene multiplexed transcription; actives raise or lower the signal. The gist of the method:
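Reporter mRNA read by RT-PCR, 6-FAM primer extension, HpaI digestion and capillary electrophoresis. Transfected HepG2 cells, 24 h compound exposure. Gain or loss of signal fitted bidirectionally relative to DMSO baseline.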

Test [17] addresses Hypoxia-inducible factor 1-alpha (Homo sapiens) (UniProt Q16665). As to the kind of experiment: ATG_HIF1a_CIS: Attagene CIS-FACTORIAL HepG2 Assay for human Hypoxia Inducible Factor 1 (HIF1A) (AID 2282951). Conditions: HepG2 Attagene cis-factorial HIF1a reporter transcription; actives raise or lower the signal. The gist of the method: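 RT-PCR/capillary electrophoresis fluorescence readout of reporter transcripts from endogenous-TF-driven cis elements in transfected HepG2 cells, 24 h exposure; activity fitted in both directions against DMSO controls.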

A short description of test [18]: ATG_ERE_CIS: Attagene CIS-FACTORIAL HepG2 Assay for Estrogen Response Element (ERE) (AID 2282940). Conditions: HepG2 ERE cis-reporter, Attagene RNA transcript; actives raise or lower the signal. The gist of the method: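 Human liver cells (HepG2) bearing transiently transfected, promoter-regulated reporter units were exposed 24 h. Reporter mRNA induction was detected by capillary electrophoresis of labelled RT-PCR products and fitted bidirectionally to DMSO.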

A short description of test [19]: ATG_M_06_CIS: Attagene CIS-FACTORIAL HepG2 Assay for M06 Transcription Factor (Internal Marker) (AID 2282950). Conditions: HepG2 Attagene CIS-FACTORIAL M06 internal marker reporter; actives raise or lower the signal. The gist of the method:
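Cells (HepG2, transiently carrying cis-driven reporter units) receive chemical for 24 h before RNA isolation. Reporter cDNA is PCR-amplified, FAM-labelled by primer extension, HpaI-digested and sized on a capillary analyser.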

Each structure is given as a SMILES string. Activity calls are given as the source filed them. How the source made its calls: active means hit-call score of the fitted dose curve at least 0.9, where 1 is the maximum; inactive means score below 0.9.

Sequence of Bile acid receptor (Homo sapiens) (Q96RI1 whole entry, looked up): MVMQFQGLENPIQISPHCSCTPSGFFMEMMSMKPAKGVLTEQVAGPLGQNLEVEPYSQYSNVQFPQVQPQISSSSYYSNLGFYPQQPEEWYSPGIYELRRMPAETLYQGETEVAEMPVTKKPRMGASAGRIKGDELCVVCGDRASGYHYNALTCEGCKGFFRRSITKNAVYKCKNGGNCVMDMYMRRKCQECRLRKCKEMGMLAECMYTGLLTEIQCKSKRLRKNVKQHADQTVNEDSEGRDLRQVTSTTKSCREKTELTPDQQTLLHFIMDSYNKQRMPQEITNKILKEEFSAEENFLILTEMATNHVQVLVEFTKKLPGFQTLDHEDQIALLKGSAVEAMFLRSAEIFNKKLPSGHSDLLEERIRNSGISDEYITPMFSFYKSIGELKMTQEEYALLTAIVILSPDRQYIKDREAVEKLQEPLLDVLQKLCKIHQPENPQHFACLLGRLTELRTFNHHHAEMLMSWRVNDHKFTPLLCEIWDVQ
Sequence of Hepatocyte nuclear factor 3-beta (Homo sapiens) (Q9Y261 whole entry, looked up): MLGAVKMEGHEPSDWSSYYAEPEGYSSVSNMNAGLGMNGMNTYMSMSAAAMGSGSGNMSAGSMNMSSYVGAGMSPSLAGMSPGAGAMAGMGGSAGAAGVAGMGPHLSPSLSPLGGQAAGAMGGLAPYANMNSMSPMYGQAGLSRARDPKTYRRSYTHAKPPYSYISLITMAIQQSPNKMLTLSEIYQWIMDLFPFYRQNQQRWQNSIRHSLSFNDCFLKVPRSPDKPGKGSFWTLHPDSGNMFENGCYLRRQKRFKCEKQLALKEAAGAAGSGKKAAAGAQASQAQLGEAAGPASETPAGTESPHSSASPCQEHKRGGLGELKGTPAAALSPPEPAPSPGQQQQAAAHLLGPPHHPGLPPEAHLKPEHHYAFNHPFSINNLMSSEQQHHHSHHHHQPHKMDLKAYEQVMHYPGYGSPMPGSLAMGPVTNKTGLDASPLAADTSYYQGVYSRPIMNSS
Sequence of Hypoxia-inducible factor 1-alpha (Homo sapiens) (Q16665 whole entry, looked up): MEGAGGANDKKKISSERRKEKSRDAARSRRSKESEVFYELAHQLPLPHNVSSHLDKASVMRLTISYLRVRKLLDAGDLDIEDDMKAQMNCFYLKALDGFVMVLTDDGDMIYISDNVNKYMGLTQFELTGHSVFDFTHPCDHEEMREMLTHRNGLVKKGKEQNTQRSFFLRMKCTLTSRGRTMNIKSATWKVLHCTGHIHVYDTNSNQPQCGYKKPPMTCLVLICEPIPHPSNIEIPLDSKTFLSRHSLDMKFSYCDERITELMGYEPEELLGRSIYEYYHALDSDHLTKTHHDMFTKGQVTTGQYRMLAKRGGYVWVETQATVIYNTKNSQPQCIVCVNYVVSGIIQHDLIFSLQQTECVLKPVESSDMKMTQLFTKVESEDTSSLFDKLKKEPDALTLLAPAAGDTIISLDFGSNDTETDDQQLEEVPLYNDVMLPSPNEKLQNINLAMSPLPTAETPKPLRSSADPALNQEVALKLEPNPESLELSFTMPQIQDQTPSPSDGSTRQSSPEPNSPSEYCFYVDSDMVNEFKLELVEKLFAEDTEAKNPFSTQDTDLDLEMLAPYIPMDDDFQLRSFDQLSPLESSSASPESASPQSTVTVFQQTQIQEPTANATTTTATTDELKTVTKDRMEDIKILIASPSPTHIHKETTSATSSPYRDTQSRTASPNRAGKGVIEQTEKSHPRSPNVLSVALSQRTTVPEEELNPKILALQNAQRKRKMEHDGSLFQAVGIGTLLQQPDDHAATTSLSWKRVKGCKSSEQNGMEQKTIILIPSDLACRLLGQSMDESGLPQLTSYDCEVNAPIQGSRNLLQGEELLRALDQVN
Sequence of Heat shock factor protein 1 (Homo sapiens) (Q00613 whole entry, looked up): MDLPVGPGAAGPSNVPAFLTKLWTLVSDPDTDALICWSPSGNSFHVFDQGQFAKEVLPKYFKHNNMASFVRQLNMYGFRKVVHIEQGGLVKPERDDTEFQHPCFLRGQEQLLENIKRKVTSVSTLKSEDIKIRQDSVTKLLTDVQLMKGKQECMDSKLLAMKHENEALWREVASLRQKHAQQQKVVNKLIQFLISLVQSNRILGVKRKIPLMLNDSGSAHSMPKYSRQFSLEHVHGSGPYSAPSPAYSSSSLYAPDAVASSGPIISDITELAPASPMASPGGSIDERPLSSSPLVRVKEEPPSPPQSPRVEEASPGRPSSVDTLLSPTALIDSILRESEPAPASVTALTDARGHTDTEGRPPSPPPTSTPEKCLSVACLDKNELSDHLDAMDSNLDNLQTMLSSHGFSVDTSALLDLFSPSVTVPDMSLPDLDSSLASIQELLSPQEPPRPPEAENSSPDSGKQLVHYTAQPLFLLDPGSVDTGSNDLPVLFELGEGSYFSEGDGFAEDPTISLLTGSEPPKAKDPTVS
Sequence of Hepatocyte nuclear factor 6 (Homo sapiens) (Q9UBC0 whole entry, looked up): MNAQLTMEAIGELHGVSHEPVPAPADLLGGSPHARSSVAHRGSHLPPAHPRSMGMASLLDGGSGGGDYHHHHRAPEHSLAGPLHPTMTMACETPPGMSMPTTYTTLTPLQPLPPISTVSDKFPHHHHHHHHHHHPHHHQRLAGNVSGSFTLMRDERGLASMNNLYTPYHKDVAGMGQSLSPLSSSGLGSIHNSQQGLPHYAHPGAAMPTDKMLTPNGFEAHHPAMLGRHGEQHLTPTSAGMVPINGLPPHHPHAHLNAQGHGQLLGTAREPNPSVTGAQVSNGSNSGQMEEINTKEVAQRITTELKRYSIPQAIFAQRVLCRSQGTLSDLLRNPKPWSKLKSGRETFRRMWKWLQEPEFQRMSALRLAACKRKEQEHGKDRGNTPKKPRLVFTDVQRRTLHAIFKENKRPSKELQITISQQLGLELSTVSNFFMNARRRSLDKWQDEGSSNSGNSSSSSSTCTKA

`CC(O)CN(CCN(CC(C)O)CC(C)O)CC(C)O` (centres undefined): the result in test [1], in test [2], in test [3], in [4], in [5] and in test [6] was inactive. In addition, the outcome in [7], in test [8], in test [9], in test [10], in [11] and in [12] was inactive. Further, the result in test [13], in test [14], in [15] and in test [16] was inactive.
As to `Cc1ccc(O)cc1`, the outcome in test [1], in [2], in test [3], in test [4], in test [5] and in test [6] was inactive. The compound was called inactive in [7], in test [8], in test [9], in test [10], in test [11] and in test [12]. Besides, the compound was classed as inactive in [13], in test [14], in test [15] and in test [16].
For the compound `O=C(OC[C@H]1O[C@@H](OC(=O)c2cc(O)c(O)c(OC(=O)c3cc(O)c(O)c(O)c3)c2)[C@H](OC(=O)c2cc(O)c(O)c(OC(=O)c3cc(O)c(O)c(O)c3)c2)[C@@H](OC(=O)c2cc(O)c(O)c(OC(=O)c3cc(O)c(O)c(O)c3)c2)[C@@H]1OC(=O)c1cc(O)c(O)c(OC(=O)c2cc(O)c(O)c(O)c2)c1)c1cc(O)c(O)c(OC(=O)c2cc(O)c(O)c(O)c2)c1`, the result in test [1], in test [2], in [3], in test [4], in [5] and in [6] was inactive. The compound was called inactive in [7], in test [8], in [10], in test [12], in [13] and in test [14]. The outcome in [15] and in test [16] was inactive. In addition, the AC50 in [17] is 6.05 µM (active).
For the compound `CC(C)(O)c1coc(S(=O)(=O)NC(=O)Nc2c3c(cc4c2CCC4)CCC3)c1`, the outcome in [1], in test [2], in test [3], in test [4], in [5] and in test [6] was inactive. For the same compound, the call in [7], in [8], in test [9], in test [10], in test [12] and in test [17] was inactive. The result in test [13], in [14], in [15] and in test [16] was inactive.
`CC(=O)OC[C@H]1O[C@@](COC(C)=O)(O[C@H]2O[C@H](COC(C)=O)[C@@H](OC(C)=O)[C@H](OC(C)=O)[C@H]2OC(C)=O)[C@@H](OC(C)=O)[C@@H]1OC(C)=O`: the result in test [1], in test [2], in test [3], in test [4], in [5] and in test [6] was inactive. Moreover, the outcome in [7], in test [8], in test [10], in test [12], in test [17] and in [13] was inactive. Further, the outcome in test [14] and in [15] was inactive.
`O=C(NS(=O)(=O)/C=C/c1ccccc1)c1ccc(F)cc1Cl`: the outcome in test [1], in test [2], in test [3], in test [18], in test [4] and in test [5] was inactive. The call in test [6], in [7], in test [8], in [12], in test [19] and in [17] was inactive. Besides, the compound was classed as inactive in [13], in test [14], in [15] and in [16].
For the compound `CC(=O)OCCC(C)C`, the outcome in test [1], in [2], in test [3], in test [4], in [5] and in [6] was inactive. The outcome in test [7], in [8], in test [10], in test [12], in test [19] and in [17] was inactive. The result in [13], in test [14], in test [15] and in test [16] was inactive.

The AC50 is the concentration giving half of the maximal activity seen.

The record behind these values is PubChem BioAssay (EPA / NIEHS).
